# High-throughput results from PubChem BioAssay.
# The list is not random: actives were taken first. Their share in the collection is about 1.7%.
# GLP-1R inv ag = inverse agonists of human GLP-1 receptor; P43220; HEK293 GLP-1R CRE-luciferase, luminescence, 24 h; GLP-1R form is constitutively active; Potency, µM (top dose mostly 38.3 µM), for inactives: top-dose activity change, negative = inhibition, actives largely listed as inhibitors; 1.6% of 410,000 active; AID 624417; also: % is scaled to controls: 0 for no effect and ±100 for the full control effect; nearly all actives have a fitted effect of over 55% in size
#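 Stable HEK293 clone (constitutively active GLP-1R + cAMP-response luciferase); 200 cells/uL plated, 12 h pre-culture, compound 24 hr, 37 deg C/5% CO2; detection reagent 12 min RT; luminescence.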
# HEK293 tox = cytotoxicity counter-screen for GLP-1 receptor inverse agonists. AID 624418. Potency, µM (doses to about 38.3 µM), for inactives: at the highest dose activity change, negative = inhibition, actives largely listed as inhibitors. HEK293 cAMP-luciferase reporter cells, luminescence, 24 h. 0.13% of 410,000 active;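 also: loss of luciferase light is scored as toxicity; % is scaled to controls: 0 for no effect and ±100 for the full control effect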
#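 Luminescence readout: signal drop marks cytotoxicity. Plated cells grew 12 h at 37 °C, 5% CO2, received 23 nL compound for 24 h, then got luciferase reagent, read after 12 min at RT.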
# GLP-1R agonist = agonists of human GLP-1 receptor; HEK293 GLP-1R CRE-luciferase, luminescence, 4-6 h; cells express a hypersensitive GLP-1R form; 0.007% of 380,000 active; P43220; Potency, µM (highest dose often 45.6 µM), inactives show top-dose activation, most hits filed as activators; also: % of control where 0% means no effect
# PTHR1 agonist = agonists of human PTHR1 parathyroid hormone receptor. 0.075% of 410,000 active. Potency, µM (top dose mostly 115 µM), for inactives: top-dose activation, hits mostly activators. AID 743266. HEK293 GP2 PTHR1 cells, GloSensor cAMP luminescence, 1 h. Q03431; also: nearly all actives have a fitted effect of over 55% in size
# Target sequence (Q03431 whole entry, looked up): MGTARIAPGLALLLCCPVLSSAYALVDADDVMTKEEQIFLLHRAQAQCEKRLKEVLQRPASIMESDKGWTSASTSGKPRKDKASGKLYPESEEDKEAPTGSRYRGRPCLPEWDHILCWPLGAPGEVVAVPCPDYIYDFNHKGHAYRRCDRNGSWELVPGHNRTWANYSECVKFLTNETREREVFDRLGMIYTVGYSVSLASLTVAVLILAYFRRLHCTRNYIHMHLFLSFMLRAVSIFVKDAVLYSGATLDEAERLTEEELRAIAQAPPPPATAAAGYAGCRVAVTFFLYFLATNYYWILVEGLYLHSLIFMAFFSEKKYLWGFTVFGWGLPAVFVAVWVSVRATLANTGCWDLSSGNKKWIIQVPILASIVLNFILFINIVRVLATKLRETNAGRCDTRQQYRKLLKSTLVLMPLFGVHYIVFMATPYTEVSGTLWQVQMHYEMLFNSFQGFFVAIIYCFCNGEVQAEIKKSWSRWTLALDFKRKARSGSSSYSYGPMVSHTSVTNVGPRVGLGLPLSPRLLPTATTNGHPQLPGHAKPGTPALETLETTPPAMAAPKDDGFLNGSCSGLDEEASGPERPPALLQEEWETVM
#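 HEK-293-derived GP2 cells expressing PTHR1 and a GloSensor cAMP reporter, 3,000/well, plated overnight, given luciferin plus IBMX (each 0.5 mM as added) for 1 h at 37 °C, then compound for 1 h at 37 °C. Luminescence was read after 15 min at room temperature.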
# * hit, by the source's call; i = inactive; ? = inconclusive; / = no result given; [ ] = another dose, or the depositor's remark. Calls follow the shape of the dose curve; as a rule, active = well fitted curve in the direction sought with a large enough effect; inconclusive = small, poorly fitted or top-dose-only effect, or another doubt; inactive = no such curve, though single readings can be large; an effect the other way counts as inactive or inconclusive. Potency is read from the fitted curve at half-maximal effect.
SMILES,GLP-1R inv ag,HEK293 tox,GLP-1R agonist,PTHR1 agonist
C/C(=N\N=C(N)N)c1ccc(Cl)c(Cl)c1,8.91µM*,?,-2.2%,-2.5%
COC(=O)c1cn(CC(=O)N2C(C)CCCC2C)c2ccccc12 (stereo not given),?,9.5%,-10.8%,-9.2%[57.5 µM]
Cc1ccn2c(NC3CCCCC3)c(-c3cccc(SC4CCCCC4)c3)nc2c1,?,-20.4%,4.3%,-46.5%
Cc1cc(C)c(NC(=O)C2CCN(c3nnc(C)c4c(C)n(-c5ccccc5)nc34)CC2)c(C)c1,15.8%,1.2%,/,23.5%
Cc1ccccc1-n1nnnc1SCC(=O)Nc1ccc(S(=O)(=O)N2CCCC2)cc1,11.2µM*,-13.3%,3.5%,-19.0%[57.5 µM]
COc1ccccc1Cc1c(C2CCCCC2)nc2ccc(Cl)cn12,3.55µM*,?,-3.0%,-11.5%
Cc1ccc2nc(NC(=O)CSc3nccn3Cc3ccccc3)sc2c1,?,-8.0%,13.7%,-44.3%
COc1ccccc1N(Cc1ccccc1)S(=O)(=O)c1cccc(C(=O)Nc2cc(C)ccn2)c1,4.47µM*,8.9%,-0.4%,-73.8%
Cc1ccc(Cl)cc1NC(=O)COC(=O)CC(C)(C)CC1=NS(=O)(=O)c2ccccc2N1,?,-8.7%,0.9%,-10.9%
COC(=O)c1cc(=O)n(Cc2ccco2)c(=Nc2ccc(F)c(Cl)c2)s1,2.82µM*,-15.3%,-11.8%,-36.5%
O=S(=O)(c1ccc2[nH]c3c(c2c1)CCCC3)N1CCN(c2cccc(C(F)(F)F)c2)CC1,10µM*,-17.6%,/,i
CC1(C)C([N+](=O)[O-])C(c2ccc(Cl)cc2)NC(c2ccc(Cl)cc2)C1[N+](=O)[O-] (stereo not given),10µM*,38.0%,-4.8%,-16.5%
CCOc1ccccc1NC(=O)Nc1cc(C(=O)NCc2ccc(C)cc2)ccc1N1CCCC1,0.5%,-10.2%,/,i
Cc1nn(-c2ccccc2)c2nc(C3CC3)cc(C(=O)Nc3cccc(F)c3)c12,5.62µM*,-22.0%,/,-14.7%
CC(C)C[C@H](NC(=O)c1[nH]cnc1C(=O)N[C@@H](C)c1ccccc1)C(=O)OC(C)(C)C,10µM*,?,6.6%,-90.4%
N#Cc1c(-c2ccccc2)c(-c2ccccc2)nn(CC(=O)NNC(=O)Nc2ccc(Cl)cc2)c1=O,10µM*,-21.6%,5.0%,15.2%
COc1ccc(C2C(C#N)=C(N)N(Nc3ccccc3)C3=C2C(=O)CC(C)(C)C3)cc1C (stereo not given),?,162.5%,-11.9%,-72.5%[57.5 µM]
Cc1ccc(NC(=O)CN(C)C(=O)c2ccccc2Sc2ccccc2C#N)cc1,?,-1.6%,8.0%,-13.6%
O=c1cc2c(nn1Cc1ccc(Cl)cc1Cl)-c1ccccc1CC2,?,69.2%,28.0%,-86.9%
Cc1ccc(Nc2nc(-c3ccc(S(=O)(=O)N4CCCC4)cc3)cs2)cc1C,?,-32.9%,2.6%,-1.9%[57.5 µM]
CCOc1cc(S(=O)(=O)NC2CC(C)(C)NC(C)(C)C2)ccc1Cl,11.2µM*,0.8%,6.1%,-10.0%
CCOC(=O)N1CCN(C(=O)C[C@@H]2C[C@@]3(C(=O)OCC)CCCC=C3N(Cc3ccc(Cl)cc3Cl)C2=O)CC1,?,0.7%,-0.2%,-20.2%
CC(C)N(Cc1nc(-c2ccc(Cl)cc2)no1)C(=O)CCC1CCCC1,10µM*,9.2%,-0.6%,-42.7%
Cc1ccccc1CNC(=O)CCSCc1cnn(-c2ccccc2)c1-n1cccc1,10µM*,-4.3%,/,-26.8%
CC(C)(C)OC(=O)N1CCN(C(=O)c2[nH]cnc2C(=O)N[C@@H](Cc2ccccc2)C(=O)OCc2ccccc2)CC1,1.3%,7.7%,6.1%,-19.5%
SMILES,GLP-1R inv ag,HEK293 tox,GLP-1R agonist,PTHR1 agonist
COc1cccc(NC(=O)CN(C)C(=O)c2cccc(S(=O)(=O)N3CC4(C)CC3CC(C)(C)C4)c2)c1 (stereo not given),2.5%,2.3%,9.1%,i
CSCc1c(C(=O)N2CCCc3ccccc32)oc2ccccc12,8.91µM*,-1.0%,6.9%,-1.3%
CCOC(=O)c1c(C)[nH]c(N=Nc2ccc(C)cc2)c1C,?,?,22.5%,-39.5%
NC(=S)N/N=C/c1ccc2ccccc2c1,5.62µM*,3.16µM*,-0.9%,i
CCCC1=Nc2cc(C(=O)NCc3ccccc3)ccc2Sc2ccccc21,3.98µM*,-28.3%,/,i
COc1ccc(OC)c(C(c2nnnn2C2CCCC2)N2CCN(c3ccc(F)cc3)CC2)c1 (stereo not given),?,-12.2%,-1.5%,i
COc1cccc(N/C(SCc2ccccc2C)=C(/C#N)C(=O)NCc2cccs2)c1,7.08µM*,14.6%,-4.9%,i
CC1CCCCN1C(=O)C1CCN(c2nc(-c3ccccc3)nc3c2CCC3)CC1 (stereo not given),8.91µM*,?,-3.3%,?
CCOc1ccc(OCCOCCN2CCc3ccccc3C2)cc1,-13.8%,-30.6%,5.8%,-17.1%
Cc1cc(C)c2sc(N(CCCN(C)C)C(=O)c3ccc(S(=O)(=O)N(C)Cc4ccccc4)cc3)nc2c1,11.2µM*,?,-9.6%,i
COc1cccc(C(=O)NC2CC3CCCC(C2)N3CC(=O)Nc2ccccc2C(F)(F)F)c1 (stereo not given),2.24µM*,-8.1%,8.5%,-33.1%
Cc1cc(C)c2sc(N(CCN(C)C)C(=O)c3c(F)cccc3F)nc2c1,7.08µM*,-14.3%,12.1%,-26.3%
COc1ccc(/C=C2\SC(=S)N(CCC(=O)NCCCn3ccnc3)C2=O)cc1,?,-6.1%,-3.6%,-11.9%
COc1cc(CNCCN2CCOCC2)ccc1OCc1cccc(Cl)c1,?,-12.8%,17.4%,-6.9%[57.5 µM]
Fc1ccccc1C1c2[nH]c3ccccc3c2CCN1Cc1ccoc1 (stereo not given),8.91µM*,3.8%,8.8%,-7.7%
O=C(CCS(=O)(=O)c1nc(-c2ccc3c(c2)OCO3)cc(C(F)(F)F)n1)Nc1ccccc1C(F)(F)F,?,-1.0%,/,i
C/C(=N\NC(=O)C1CC1)c1ccc(Cl)c(Cl)c1,0.5%,12.0%,19.4%,-9.9%[57.5 µM]
Cc1ccc2c(c1)C(O)(c1c(C)[nH]c3ccccc13)C(=O)N2 (stereo not given),3.16µM*,-11.7%,-8.2%,-5.6%[57.5 µM]
COc1ccccc1N(Cc1ccccc1)S(=O)(=O)c1cccc(C(=O)O)c1,-7.9%,0.1%,-0.6%,i
COC(=O)c1[nH]c2ccc(C)cc2c1NC(=O)CN1CCCC(C)(C)C1,2.24µM*,0.3%,-6.6%,-11.6%[57.5 µM]
Cc1ccc(C2c3[nH]c4ccccc4c3CCN2C(=O)c2ccccc2Br)cc1 (stereo not given),?,-9.4%,/,i
CC(C)(C)OC(=O)[C@H](Cc1ccccc1)NC(=O)c1nc[nH]c1C(=O)N1CCN(C(=O)OC(C)(C)C)CC1,4.47µM*,-8.3%,-2.9%,i
COc1ccccc1N(Cc1ccccc1)S(=O)(=O)c1cccc(C(=O)NC2CC(C)(C)NC(C)(C)C2)c1,5.01µM*,?,-30.4%,-19.5%
Cc1ccc(S(=O)(=O)N(CC(=O)Nc2ccccc2C(=O)O)c2cccc(Cl)c2C)cc1,8.91µM*,-16.4%,-9.6%,-4.4%
